In the library only some 6.8% were active in any assay of this set; here they are far more common.
MCF10A rerep: DNA re-replication induction in MCF 10a cells; MCF 10A DNA re-replication, Hoechst nuclear intensity, 48 h; Potency, µM (doses to about 46.1 µM), for the others: at the highest dose activity, positive = re-replication, most hits filed as activators; hit rate 2.9% among 350,000; AID 624296; further: % of control where 0% means no effect; nearly all actives have a fitted effect of over 50% in size
TSG101-PTAP inh: blocks PTAP/TSG101 interaction to inhibit HIV-1 budding. Fluorescence polarization, FITC-PTAP peptide / Tsg101 binding. Potency, µM (titrated, usually from 115 µM), for the others: at the top dose activity change, negative = inhibition, usual class: inhibitors. 340,000 tested, under 10 active; active means well fitted inhibition curve with a large enough effect in the main read-out, with a control signal flat, not every such curve was filed as active; inconclusive means small, poorly fitted or top-dose-only effect, or effect the other way, or a change in a side signal; inactive means no such curve, though single readings can be large or run the other way; further: % of control where 0% means no effect
Target sequence (Q99816 whole entry, looked up): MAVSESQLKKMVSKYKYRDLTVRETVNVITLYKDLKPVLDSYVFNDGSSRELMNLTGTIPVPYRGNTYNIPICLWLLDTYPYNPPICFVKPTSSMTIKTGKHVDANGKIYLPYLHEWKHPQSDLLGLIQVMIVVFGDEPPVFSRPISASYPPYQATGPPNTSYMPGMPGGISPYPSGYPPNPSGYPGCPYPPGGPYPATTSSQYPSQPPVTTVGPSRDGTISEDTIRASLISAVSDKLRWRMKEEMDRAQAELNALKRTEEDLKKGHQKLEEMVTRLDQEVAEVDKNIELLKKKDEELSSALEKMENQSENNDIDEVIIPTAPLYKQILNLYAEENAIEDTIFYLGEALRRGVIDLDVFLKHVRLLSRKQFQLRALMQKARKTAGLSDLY
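Fluorescence anisotropy tracks displacement of a FITC-tagged PTAP peptide (50 nM) from the Tsg101 binding domain (10 uM), following a 20 min room-temperature incubation at pH 7.5.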
SW480 rereplic: induces DNA re-replication in SW480 colon adenocarcinoma cells; Potency, µM (highest dose often 46.1 µM), for the others: at the top dose re-replication activation, hits mostly activators; SW480 DNA re-replication, Hoechst DNA content imaging, 48 h; hit rate 1.8% among 340,000; further: % of control where 0% means no effect; nearly all actives have a fitted effect of over 55% in size
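Quantitative HTS format with DMSO vehicle controls; 48 hr drug incubation at 37 C, then 40 min Hoechst staining and scanning imager measurement at 405 nm excitation.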
PINK1 expr mod: modulators of PINK1 expression. Potency, µM (doses to about 76.6 µM), for inactives: at the top dose activation (PINK1 increase), actives largely listed as activators. AID 624263. PINK1 immunofluorescence, high-content cytometry, 24 h. hit rate 0.2% among 410,000; active means well fitted activation curve with a large enough effect; inconclusive means small, poorly fitted or top-dose-only effect; cell line not stated here; further: % of control where 0% means no effect; nearly all actives have a fitted effect of over 65% in size
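Readout is PINK1 immunofluorescence, quantified alongside mitochondrial, cell and nuclear markers by laser-scanning microplate cytometry. Cells from a stable line were exposed to compound titrations (5 concentrations) for 24 hours, with CCCP controls.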
KB-3-1 cytotox: kills parental KB-3-1 adenocarcinoma cells; KB-3-1 viability, CellTiter-Glo ATP luminescence, 72 h; Potency, µM (top dose mostly 46.1 µM), hits mostly cytotoxic; hit rate 1.4% among 400,000; further: on the % scale 0 is the no-effect control and ±100 the full control effect; nearly all actives have a fitted effect of over 60% in size
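Using CellTiter-Glo luminescence, growth of non-resistant KB-3-1 adenocarcinoma cells is assessed 72 h after pin-tool compound addition at 37 °C. Normalized responses across the concentration series yield fitted curves.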
KB-V1 cytotox: kills drug-selected multidrug resistant KB-V1 cells | KB-V1 MDR cells viability, CellTiter-Glo, 72 h | AID 1347076 | Potency, µM (series often up to 46.1 µM), actives largely listed as cytotoxic | hit rate 3.4% among 400,000; further: on the % scale 0 is the no-effect control and ±100 the full control effect; nearly all actives have a fitted effect of over 60% in size
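Potencies derive from concentration-effect curves fitted to normalized luminescence (CellTiter-Glo) of KB-V1 cells treated for 72 h at 37 degrees C in phenol-red-free DMEM containing 10% FBS.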
The depositor's hits bear a star; i = inactive; u = inconclusive; x = not tested or not shown; [ ] = remark or other dose. Unless noted, the call rests on the fitted dose curve; in most records, active means well fitted curve in the direction sought with a large enough effect; inconclusive means small, poorly fitted or top-dose-only effect, or another doubt; inactive means no such curve, though single readings can be large; an effect the other way counts as inactive or inconclusive. Potency means the concentration at half of the fitted maximal effect.

SMILES	MCF10A rerep	TSG101-PTAP inh	SW480 rereplic	PINK1 expr mod	KB-3-1 cytotox	KB-V1 cytotox
O=C(CN1CCC(C(=O)c2ccc3c(c2)OCCO3)CC1)Nc1ccccc1C(F)(F)F	16.4µM*	-3.5%	3.8%	0.4%	i	i
Cn1c2c(c(O)c(-c3ccccc3)c1=O)C(=O)CC(C)(C)C2	2.1%	0.7%	2.6%	1.1%	i	i
CCC1(c2ccccc2)ON(c2c(Br)cccc2Br)C1=O (stereo not given)	11.6µM*	-1.1%	u	0.4%	i	u
COc1cccc(C2=NOC(C(=O)Nc3cc(OC)c(OC)c(OC)c3)C2)c1 (stereo not given)	u	x	-4.0%	7.3%[38.3 µM]	i	20.6µM*
Cc1nn2cnc3sc4c(c3c2nc1=O)CCCC4	2.2%	-5.5%	-4.4%[9.22 µM]	1.9%	i	i
O=C(Nc1cnc2ccccc2c1)c1cccnc1	0.8%	-0.5%	-7.1%	-1.0%	u	i
CNc1nc(Nc2ccc(C)cc2C)c2sccc2n1	x	x	x	4.8%	18.4µM*	14.6µM*
CCOC(=O)c1c(-c2ccc(C)cc2)csc1NC(=O)CCN1CC(C)OC(C)C1 (stereo not given)	20.6µM*	-4.1%	2.7%	15.6%	u	u
O=C(Nc1ccccc1NC(=O)NC1CCCCC1)NC1CCCCC1	3.66µM*	1.7%	u	u	u	i
Cc1ncc2c(c1CNC(=O)c1ccc3c(c1)OCO3)CCN(C(=O)c1scc3c1CCCC3)C2	x	x	x	-0.5%	x	x
COC(=O)c1cc(C(=O)c2ccccc2)n2c(=O)/c(=C\N(C)C)sc12	-9.3%	-2.7%	8.7%	4.9%	i	i
CC(/C=N/NC(=O)c1cc(-c2ccc(C)s2)[nH]n1)=C\c1ccccc1	6.51µM*	1.7%	u	5.6%	20.6µM*	u
O=S(=O)(Nc1nc2ccccc2nc1N1CCN(c2ccccn2)CC1)c1ccc(Cl)cc1	u	-18.5%	-19.1%	16.6%	i	u
CN(CCCN1c2ccccc2CCc2ccccc21)CC(=O)c1ccc(Cl)cc1	33.5µM*	x	u	x	x	x
O=C(N/N=C/c1cc(Br)c(O)c(Br)c1)c1cc2c(ccc3ccccc32)o1	8.2µM*	1.2%	u	-1.1%	i	u
O=C(NC(=S)Nc1ccc(CN2CCCCC2)cc1)c1cccc(OCc2ccccc2)c1	23.1µM*	-0.4%	3.0%	8.1%	i	u
Cc1nc(NC(=O)c2ccco2)sc1-c1csc(Nc2ccc(Cl)cc2)n1	3.8%	-0.8%	-0.6%	2.9%	u	i
O=c1c(-c2nc3ccccc3s2)cccn1Cc1ccccc1	5.17µM*	-0.8%	11.6µM*	15.4%	i	u
Cc1ccc(CNC(=O)CCCCn2c(=O)c3ccccc3n(Cc3ccc(Cl)cc3)c2=O)cc1	x	x	x	4.8%	i	i
CC(=O)Nc1cc2c(cc1[N+](=O)[O-])-c1ccccc1C2=NO	-1.3%	-0.4%	0.3%	14.3%	u	i
Cc1ccccc1-c1cc(N(C)C)ncn1	x	x	x	-1.0%	x	x
COc1ccc(N2C(=O)CC(Sc3n[nH]c(-c4cccc(C)c4)n3)C2=O)cc1 (stereo not given)	110.5%	-2.9%	-49.2%	-0.2%	i	u
Cn1c(CNc2ccccn2)c(C#N)c2ccccc21	-1.9%	1.9%	6.6%	0.4%[38.3 µM]	i	23.1µM*
COc1ccc(-c2cc(C(=O)NCCc3ccccc3)c3c(-c4ccccc4)[nH]nc3n2)cc1	x	x	x	0.5%	i	u
CC(=O)O/N=C/c1c(N2CCOCC2)n(C)c2ccccc12	19.7%	-4.2%	1.84µM*	-2.7%	i	i
SMILES	MCF10A rerep	TSG101-PTAP inh	SW480 rereplic	PINK1 expr mod	KB-3-1 cytotox	KB-V1 cytotox
CCOc1ccccc1C(=O)N(Cc1ccc(N(C)C)cc1)Cc1ccco1	x	x	x	1.4%	x	x
CC(=O)N1CCc2c(sc3c2c(=O)n(Cc2ccccc2)c(=O)n3Cc2cccc(Cl)c2)C1	x	x	x	0.7%	u	u
CC(C)(C)OC(=O)N1CCC(c2c(C(=O)NCCN3CCOCC3)cnn2-c2cccc(Cl)c2)CC1	x	x	x	-0.4%	i	i
CC(C)(C)c1ccc(/C=C/C(=O)N2CCCCC2)cc1	u	-10.4%	12.4%	4.5%	i	i
COc1ccc(Cl)cc1NC(=O)CN1C(=O)CSc2ccc(S(=O)(=O)N3CCCC3)cc21	x	x	x	-1.2%	x	x
Cc1cc(/C=N/n2cnnc2)c(C)n1-c1ccc2c(c1)OCO2	10.6%	-1.3%	-9.1%	-6.9%[38.3 µM]	i	5.17µM*
Oc1c(C(c2ccccc2)N2CCN(c3cccc(Cl)c3)CC2)sc2nc(-c3ccco3)nn12 (stereo not given)	x	x	x	2.3%	x	x
CN1c2ccc(Cl)cc2C(=O)NC1c1ccc([N+](=O)[O-])s1 (stereo not given)	11.6µM*	-4.5%	41.8%	2.1%	i	i
CCOc1ccc(NC(=O)COC(=O)c2cc([N+](=O)[O-])ccc2N2CCOCC2)cc1	-13.5%	-0.9%	-5.3%	-3.2%	i	i
CCc1cc(-c2n[nH]c(=S)n2-c2ccccc2C)cs1	-2.6%	-6.7%	u	3.3%[38.3 µM]	i	18.4µM*
O=C(/C=C/c1ccc2c(c1)OCO2)Nc1nc(-c2ccccc2)cs1	u	-9.9%	-2.4%	1.0%	7.31µM*	u
O=C(Nc1nc(-c2ccc3c(c2)OCCO3)cs1)c1ccc(S(=O)(=O)N2CCCCC2)cc1	2.4%	-7.8%	12.3%	u	u	8.2µM*
COc1cccc(O)c1CN1CCC2(CC1)c1ccccc1[C@@H](NC(=O)c1ccsc1)[C@@H]2OC	x	x	x	-0.8%	x	x
CCN(c1ccccc1)c1nnc(NC(=O)Nc2ccc(Br)cc2F)s1	x	x	x	-0.7%	i	u
Cn1nc(-c2cccnc2)nc2c(=O)n(C)c(=O)nc1-2	x	x	x	0.8%	u	u
COc1ccc(Oc2nc(C)cc(C)c2S(=O)(=O)c2ccc(C)cc2)cc1	9.8%	-2.1%	-73.5%	0.1%	i	20.6µM*
Cn1cnnc1Sc1ccc(CN2CCOc3ccc(C4=CCCCC4)cc3C2)o1	x	x	x	-0.2%	x	x
Cc1ccsc1C(=O)N(Cc1cc2ccc(F)cc2nc1N1CCC(O)CC1)CC1CCCO1 (stereo not given)	x	x	x	-0.6%	x	x

Bioassay records deposited in PubChem BioAssay by National Center for Advancing Translational Sciences (NCATS).
